Measurements reported in PubChem BioAssay AID570 (The Scripps Research Institute Molecular Screening Center, 2006).
The whole screen tested about 65,000 compounds, of which about 45 (0.07%) were called active. Only a selection was taken, and actives are over-represented in it overall. Values without a mark were called inactive.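 How the source made its calls: active means inhibition above the mean of compound-free control plate wells plus 3 SD (cut at about 14% in these data); inactive means the rest.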

Target: Collagenase 3 (Homo sapiens) (UniProt P45452)
Assay: inhibition of MMP13 collagenase activity – biochemical, FRET peptide cleavage, primary screen (AID 570);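 further: 0% = DMSO wells and 100% = wells with reference MMP-13 inhibitor after basal subtraction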
Settings: MMP-13 fTHP FRET cleavage, Mca fluorescence; at 4 µM; hits give high values

First: Cn1c(=O)n(CCc2ccccc2)c(=O)c2c1nc1n2CCCN1c1ccccc1
Second: O=C(Cn1cnc2c(cnn2-c2ccccc2)c1=O)NCc1ccccc1
The inhibition of the first is higher: -0.2% for the first, -2% for the second.

First: CCC/C(O)=C1\C(=O)CC(C)(C)CC1=Nc1ccccc1OC
Second: C=CCC(NCCCO)c1cccc(OC)c1OC (centres undefined)
The inhibition of the first is higher: -1.2% for the first, -1.4% for the second.

Going from `CSCCC(NC(N)=O)C(=O)N(C)CC(=O)Nc1ccc(C)cc1` (centres undefined) to `CCOC(=O)CSc1nnc(CNc2ccc(F)cc2)o1`, the inhibition rises from -2.4% to -2.2%.

First: CCc1c(C)nc(N2CCN(Cc3ccccc3)CC2)[nH]c1=O
Second: Cc1cccc2cc(CN(Cc3nnnn3Cc3ccccc3)C3CCCC3)c(=O)[nH]c12
The inhibition of the first is higher: -7.8% for the first, -8.4% for the second.

Going from `COC(=O)c1c(-c2ccc(C)cc2)csc1N` to `C=CCn1cnc2scc(-c3ccccc3)c2c1=O`, the inhibition rises from -8.5% to 0.5%.

Compared with `CCn1c(COc2ccccc2)nnc1SCC(=O)Nc1ccc2c(c1)OCCO2`, `C=CCn1c(COc2ccccc2C)nnc1SCC(=O)O` is higher in inhibition: 0.5% for the first, 5.1% for the second.

First: C=CCNc1nnc(C)c2ccccc12
Second: CCC(C)Sc1nnc(-c2c[nH]c3ccccc23)n1CCOC (centres undefined)
The inhibition of the first is lower: 3.5% for the first, 6.4% for the second.

First: Cc1cc(NC(=O)CN2CCCCC2C)nc2c1c(=O)oc1ccccc12 (centres undefined)
Second: CCOC(=O)c1ccc(-n2c(C)nc3c(cnn3-c3ccccc3C)c2=O)cc1
The inhibition of the first is lower: 0.1% for the first, 7.5% for the second.

Going from `COc1ccccc1N1CCN(C(=O)c2cn(-c3ccccc3)nc2-c2cccnc2)CC1` to `COc1ccccc1N(CC(=O)N1CCCCC1)S(=O)(=O)c1ccccc1`, the inhibition rises from -5.4% to 2.1%.

First: CCCN1CC=C2C(C#N)=C(N)C(C#N)(C#N)C(c3cc(OC)ccc3OC)C2C1 (centres undefined)
Second: CCOC(=O)CSc1nnc(CNC(=O)c2cccs2)n1-c1cc(OC)ccc1OC
The inhibition of the first is lower: -14.3% for the first, -0.5% for the second.

`CCCCNC(=O)c1c[nH]c2ccc(S(=O)(=O)Nc3ccc(OCC)cc3)cc2c1=O` and `CCCCN(C)C(=O)c1ccc2c(c1)N(CC)C(=O)c1ccccc1S2(=O)=O` are the same in inhibition: -4.5% for the first, -4.5% for the second.

First: Cc1cccc(N2CCN(S(=O)(=O)c3ccc4c(c3)c(=O)n(C)c(=O)n4C)CC2C)c1 (centres undefined)
Second: CN1CCN(c2cc(=O)n(-c3ccc(Cl)cc3)c(=O)[nH]2)CC1
The inhibition of the first is higher: 4.1% for the first, 0.4% for the second.

Compared with `CCOC(=O)c1cc2occc2n1CC(=O)NC1CCC(C)CC1` (centres undefined), `CC(C)N1C(=O)C2C(C(=O)NC3CCCCC3)C3C=CC2(O3)C1C(=O)NC1CCCC1` (centres undefined) is lower in inhibition: 4.9% for the first, -2.8% for the second.

Compared with `COc1ccc(NS(=O)(=O)c2ccc(NC(=O)C(C)(C(F)(F)F)C(F)(F)F)cc2)nn1`, `CN(CCCC(=O)Nc1nccs1)S(=O)(=O)c1ccc(Cl)cc1` is higher in inhibition: -10.5% for the first, 6% for the second.

First: Cc1ccc(C(=O)CSc2nnc(Cn3nnc4ccccc43)n2C)cc1
Second: CCOC(=O)CSc1nc2c(sc(=S)n2CCc2ccccc2)c(=O)n1Cc1ccco1
The inhibition of the first is higher: 7.7% for the first, 2.4% for the second.

Going from `CCN1CCN(Cc2c(O)ccc3c(=O)c(-c4ccc(OC)c(OC)c4)c(C(F)(F)F)oc23)CC1` to `Cc1cc(C(F)(F)F)n2ncc(-c3ccccc3)c2n1`, the inhibition falls from 4.7% to 3.8%.

Compared with `O=c1nc2s/c(=C\c3ccco3)c(=O)n2nc1Cc1ccccc1`, `Cc1ccccc1NC(=O)NCc1ccco1` is higher in inhibition: 0.1% for the first, 2.4% for the second.

Compared with `CCc1nnc(NC(=O)c2c(O)c3c([nH]c2=O)CCCC3)s1`, `O=C(NCCCN1CCN(c2ccccc2F)CC1)C1CCC(=O)N1C1CCCCC1` (centres undefined) is higher in inhibition: -11% for the first, 1.3% for the second.

`CC(C)(C)n1nnnc1C(c1cccs1)N(Cc1cccnc1)CC1CCCO1` (centres undefined) and `FC(F)(F)c1cc(-c2cccs2)nc(NCc2ccco2)n1` are the same in inhibition: -3.9% for the first, -3.9% for the second.

In the case of `CN(c1ccccc1)c1ccc(/C=c2\s/c(=C(/C#N)C(=O)C(C)(C)C)n(Cc3ccco3)c2=O)cc1`, the inhibition was 15.4% (active).
